An excerpt weighted towards active compounds, which were near 3.9% of everything screened.
p53null 39C kill: p53 null cell cytotoxicity, nonpermissive temperature; actives 0.97% (n = 55,000); AID 904; Potency, µM (doses to about 46.1 µM), usual class: cytotoxic; H1299 p53-null (neo) cells, 39C, ATPlite viability, 24 h; note: nearly all actives have a fitted effect of over 50% in size
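Following overnight plating at 37C (600 cells/well), H1299-neo or H1299-p53A138V cells are dosed up to 46 uM. Incubation lasts 24 hr at 39C before ATP detection.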
p53null 32C kill: p53 null cell cytotoxicity, permissive temperature; H1299-neo p53 null cells, ATP luminescence, 24 h, 32C; Potency, µM (top dose mostly 46.1 µM), actives largely listed as cytotoxic; actives 0.62% (n = 55,000); note: nearly all actives have a fitted effect of over 55% in size
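Cells lacking p53 (H1299-neo) are plated at 600 per well and allowed to settle overnight at 37C. Test compounds (up to 46 uM) are added and held 24 hours at 32C, then ATP is quantified by luminescence.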
HTT promoter inh: inhibits huntingtin promoter activity; HEK293 HTT promoter firefly luciferase reporter, 24 h; Potency, µM (top dose mostly 57.5 µM), most hits filed as inhibitors; actives 0.93% (n = 48,000); note: nearly all actives have a fitted effect of over 50% in size
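HEK293 luciferase promoter-reporter cells (2,500/well) plated 24 h, then compounds added at up to 57.5 uM final for 24 h at 37 °C. Firefly luminescence by Dual-Glo, normalized to vehicle (0%) and zero RLU (-100%).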
GPR32 ag: activates human resolvin D1 receptor GPR32. O75388. CHO-K1 GPR32 beta-arrestin PathHunter luminescence, 90 min; zero percent set by DMSO-only wells. activation, % at 76.9 µM. actives 2.5% (n = 48,000). AID 1346428;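 active = activation of at least 60% and not above a set upper limit, about 1 call in 100 departs from these limits; inconclusive = activation of 40% to 60%, or above that upper limit; inactive = activation under 40%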
Target sequence (O75388 whole entry, looked up): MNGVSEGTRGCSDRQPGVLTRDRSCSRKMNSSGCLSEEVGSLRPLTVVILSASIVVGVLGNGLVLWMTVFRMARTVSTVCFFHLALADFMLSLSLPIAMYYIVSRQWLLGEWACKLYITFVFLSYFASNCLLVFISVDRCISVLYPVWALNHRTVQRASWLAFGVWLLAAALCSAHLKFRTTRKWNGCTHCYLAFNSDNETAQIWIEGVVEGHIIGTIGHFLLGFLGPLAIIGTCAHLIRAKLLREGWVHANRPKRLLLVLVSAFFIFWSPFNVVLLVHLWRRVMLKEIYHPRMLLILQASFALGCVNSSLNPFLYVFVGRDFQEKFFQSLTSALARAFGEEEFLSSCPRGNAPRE
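Using DMSO wells as EC0, agonist-induced signal was taken as chemiluminescence from beta-Gal reconstituted upon beta-arrestin recruitment to GPR32 in CHO-K1 cells after 90 min compound treatment.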
HTT-AS promoter: activates huntingtin-antisense promoter activity; actives 0.24% (n = 48,000); HEK293 HTT-AS promoter firefly luciferase reporter, 24 h; response scale: percent change from vehicle, -100% = no light; Potency, µM (titrated, usually from 57.5 µM), most hits filed as activators; note: nearly all actives have a fitted effect of over 55% in size
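Luminescence was read after Dual-Glo reagent and a 10 min room-temperature incubation. Values were normalized to vehicle (0% activity) and zero RLU (-100% activity). Reporter HEK293 cells had been exposed to compounds (up to 57.5 uM final) for 24 h.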
Hits are given with their value; i = inactive; ? = inconclusive; nt = not tested or not shown; [ ] = another dose, or the depositor's remark. Unless noted, calls come from the whole dose curve; as a rule, active = well fitted curve in the direction sought with a large enough effect; inconclusive = small, poorly fitted or top-dose-only effect, or another doubt; inactive = no such curve, though single readings can be large; an effect the other way counts as inactive or inconclusive.

SMILES	p53null 39C kill	p53null 32C kill	HTT promoter inh	GPR32 ag	HTT-AS promoter
C[C@H](NC(=O)OC(C)(C)C)c1nnc(SCc2ccc(Cl)cc2Cl)o1	?	i[9.22 µM]	?	?	i
CNC(=O)CN1CCC(Oc2cc3c(Nc4cccc(Cl)c4F)ncnc3cc2OC)CC1	nt	nt	?	nt	i
O=c1cc(COc2ccc(Cl)cc2Cl)nc2scc(-c3ccccc3)n12	i	i	i	i	i
Cn1cnc2c(F)c(Nc3ccc(Br)cc3F)c(C(=O)NOCCO)cc21	nt	nt	i	nt	i
O=C(Nc1nc2cccc(-c3ccc(CN4CCS(=O)(=O)CC4)cc3)n2n1)C1CC1	nt	nt	i	nt	24µM
COC(=O)[C@H]1[C@H]2C[C@@H]3c4[nH]c5cc(OC)ccc5c4CCN3C[C@H]2C[C@@H](OC(=O)/C=C/c2ccc(O)c(OC)c2)[C@@H]1OC	nt	nt	i	i	i
CCNc1cc(NC2CCC(O)CC2)nc(Nc2ccc3c(ccn3Cc3ccccc3)c2)n1 (configuration not stated)	nt	nt	i	nt	i
Cc1nc2ccccc2c(=O)n1-c1ccc(NC(=O)c2ccccc2[N+](=O)[O-])cc1	i	i	i	68	i
Cc1ccc(NC(=O)CSc2[nH]c(=O)ncc2C)cc1	12.6µM	11.2µM	i	i	?
Cc1ccc(Nc2c(-c3c[nH]c4ccccc34)nc3ccccn23)cc1	14.1µM	i	i	i	?
COCCOc1nc(-c2ccc(Cl)c(Cl)c2)n(-c2ccc(NC(=O)CCl)cc2)n1	nt	nt	i	nt	i
NC(CO)(CO)CCc1ccc(Sc2cccc(OCc3ccccc3)c2)cc1Cl	nt	nt	i	nt	i
CCS(=O)(=O)c1cccc(C(=O)Nc2ccc(-c3nc4ccccc4s3)c(O)c2)c1	i	i	?	61.0	i
CCCCn1c(=N)n(CCCOc2ccc(F)cc2)c2ccccc21	?	?	i	76	i
COc1cc2[nH]c(=O)n(Cc3ccc(C(=O)N4CCN(c5ccc(Cl)cc5)CC4)cc3)c(=O)c2cc1OC	i	i	14µM	i	i
COc1ccc(-c2oc3c(CC=C(C)C)c(O)cc(O)c3c(=O)c2O)cc1	nt	nt	i	nt	i
CC(C)c1ccc(C(=O)CC2(O)C(=O)N(CCc3ccccc3)c3ccc(Cl)cc32)cc1 (configuration not stated)	12.6µM	i	?	i	i
CCCC(=O)OCOC(=O)C1=C(C)NC(C)=C(C(=O)OC)C1c1cccc(Cl)c1Cl (configuration not stated)	nt	nt	i	i	i
COc1ccc(N2Cc3cccc(C(=O)Nc4ccc(C)cc4)c3C2=O)cc1	i	i	i	i	i
Cc1nn2c(=O)cc(COC(=O)c3ccc(NC(=O)COc4ccc(C)c(C)c4)cc3)nc2s1	i	i	i	i	i
N#Cc1c(-n2ncnc2-c2ccccc2C(F)(F)F)sc2c1CCCCC2	?	?	1.12µM	i	i
CS(=O)(=O)c1ccc(Sc2nc3ccccc3s2)c([N+](=O)[O-])c1	nt	13µM	nt	nt	nt
C=CCNc1c(O)cc2c(O)c1C[C@@H](C)C[C@H](OC)[C@@H](O)[C@@H](C)C=C(C)[C@H](OC(N)=O)[C@@H](OC)C=CC=C(C)C(=O)N2	nt	nt	?	nt	i
CC(C)c1ccc(-c2noc(SCC(=O)N3CCCCC3)n2)cc1	?	12.6µM	i	i	i
Cc1ccc(NC(=O)c2cc(S(=O)(=O)N3CCOCC3)c(Cl)cc2Cl)cc1	i	i	?	84.0	i
SMILES	p53null 39C kill	p53null 32C kill	HTT promoter inh	GPR32 ag	HTT-AS promoter
Cc1ccccc1Nc1c(-c2ccccc2)nc2cccc(C)n12	i	i	i	i	i
Cc1cnn(C)c1C(=O)Nc1cc(Nc2ccc3c(C=Cc4ccccn4)n[nH]c3c2)ccc1F	nt	nt	?	nt	i
CCc1ccc(C2=CC(c3cccc(OC)c3OC)n3c(nc4ccccc43)N2)cc1 (configuration not stated)	?	14µM	i	i	?
COc1ccc(Cn2c(=O)[nH]c3cc(C(=O)N4CCN(c5cccc(Cl)c5)CC4)ccc3c2=O)cc1	i	i	i	i	i
CC1(C)S[C@H]2[C@H](NC(=O)[C@@H](N)c3ccc(O)cc3)C(=O)N2[C@@H]1C(=O)O	nt	nt	i	nt	i
Cc1cnc(Nc2cccc(CN3CCOCC3)c2)nc1Nc1cccc(S(=O)(=O)NC(C)(C)C)c1	nt	nt	i	nt	i
Cc1nnc(NC(=O)c2nc(S(=O)(=O)Cc3ccccc3)ncc2Cl)s1	?	?	?	81	i
Cc1ccccc1Nc1c(-c2c[nH]c3ccccc23)nc2cccc(C)n12	?	?	i	63.1	?
CCC(CN)=C(c1ccccc1)c1ccccc1	nt	nt	i	i	i
Cc1cccc(NC(=O)CSc2nnc(-c3ccccc3C)o2)c1	10µM	i	nt	nt	nt
CCCCN(CC)C(=O)C1CCC(CNS(=O)(=O)c2cccc3nsnc23)CC1 (configuration not stated)	i	i	?	67.6	i[11.5 µM]
Cc1cccc(C)c1OCCCn1c(CCNC(=O)C2CCCCC2)nc2ccccc21	15.8µM	i	?	i	i
Cc1ccc(NC(=O)c2cc(S(=O)(=O)NCCC3=CCCCC3)ccc2F)cc1F	i	i	11µM	i	i
Cc1nc2c(C(=O)NCCc3ccccc3)c[nH]n2c(=O)c1Cc1ccc(F)cc1Cl	?	13µM	i	i	i
O=C(CC1(O)C(=O)N(Cc2ccccc2)c2ccc(Br)cc21)c1ccccc1 (configuration not stated)	12.6µM	?	?	i	i
O=C(Nc1ccc(C(F)(F)F)cc1)C1CCC(CNS(=O)(=O)c2cccc3nsnc23)CC1 (configuration not stated)	i	i	i	114.3	i
CC(=O)N1CCN(c2ccc(OCc3nn(C)c(C)c3-c3cccc4c(CCCOc5cccc6ccccc56)c(C(=O)O)n(Cc5cccnc5)c34)cc2)CC1	nt	nt	i	nt	i
COc1ccccc1-c1nc(SCC(=O)c2ccccc2)n[nH]1	i	i	i	?	i
Cc1cnc(NS(=O)(=O)c2ccc(N)cc2)nc1	nt	nt	i	i	i
Cc1cccc(Cn2nnc3c(=O)[nH]c(C4CCCN(C(=O)c5ccc(C(C)(C)C)cc5)C4)nc32)c1 (configuration not stated)	20µM	?	?	i	i
CC(C)(C)[C@H](NC(=O)c1ccc(N)c(Cl)c1)C(=O)N1CCC[C@@H]1C(=O)N[C@H](C#N)CC(=O)O	nt	nt	i[6.01 µM]	nt	i[6 µM]
Cc1cccc(OC(=O)c2cc(-c3ccc4c(c3)OCCO4)on2)c1C	32µM	16µM	i	i	i
Cc1ccccc1Nc1c(-c2ccc(N3CCOCC3)cc2)nc2ccc(Cl)cn12	12.6µM	?	i	i	?
C[C@@H](O)[C@H](N)C(=O)O	nt	nt	i	i	i
CC(=O)Nc1ccc(NC(=O)C(NS(=O)(=O)c2ccc(Br)s2)c2ccccc2)cc1 (configuration not stated)	i	i	i	i	i
COc1cccc(CNC(=O)C2CCCN(S(=O)(=O)N(C)c3ccc(F)cc3)C2)c1OC (configuration not stated)	i	i	25.1µM	i	i
Cc1ccccc1Nc1c(-c2ccc(Cl)s2)nc2cccc(C)n12	i	i	i	60.8	?
Cc1noc2ncnc(NCCc3ccccc3)c12	i	i	14µM	?	i

Screening results: PubChem BioAssay, National Center for Advancing Translational Sciences (NCATS)
